# Test results: PubChem BioAssay (NCI)
# Several values for one entry are separate records, joined by “and”; a condition that tells them apart may be missing. Equal values may be shown once. This is part of a sample that, as a whole, favours compounds with a hit. Of some 83,000 tested, about 20% had one in any assay.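 Method: cells in 96-well plates; compound added at one concentration; 48 h incubation; percent growth measured; values under 10 scored active.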 Activity calls are given as the source filed them.
# System: HL-60(TB) leukemia
# Assay: NCI-60 one-dose screen, 48 h (100 = growth as untreated, 0 = no growth, -100 = all killed)
# Conditions: 10 µM unless noted
row,SMILES,growth
1,CC1=C(CCC(C)N(C)Cc2ccc(OCCCN3CCCC3)cc2)C(C)(C)CCC1 (stereo not given),24.6% (inactive)
2,Clc1ccc(CNc2c3ccccc3nc3ccccc23)cc1,44.7% (inactive)
3,O=C1Nc2ccc(Br)cc2/C1=N/c1nc(-c2ccccc2)cs1,73.1% (inactive)
4,O=C1/C(=C/c2ccc3cccc(Cl)c3n2)SC(=S)N1CCc1ccc(O)cc1,32.4% (inactive)
5,COc1ccc(N2CCC(=O)NC2=S)cc1,101% (inactive)
6,Cc1cc(N2CCCC2)nc(N(CCNc2ccnc3cc(Cl)ccc23)Cc2ccco2)n1,-52.8% (active)
7,COc1ccc(-c2nc(SCCC(C)C)nc(Nc3ccc(F)c(Cl)c3)c2C#N)cc1,107% (inactive)
8,CC(=O)c1cccc(NS(=O)(=O)c2ccc(C)cc2)c1,70.9% (inactive)
9,COc1ccc(-c2cc(-c3cc(OC)ccc3OC)[nH]c(=O)c2C#N)cc1,18.1% (inactive)
10,COc1cc(C2CC(c3ccc(Nc4nc(NCCO)nc(N5CCOCC5)n4)cc3)=NN2c2cc(Cl)cc(Cl)c2)cc(OC)c1OC (stereo not given),44.9% (inactive)
11,CC1(C)CC[C@]2(C(N)=O)CC[C@]3(C)C(=CC[C@@H]4[C@@]5(C)C/C(=C/c6ccncc6)C(=O)C(C)(C)[C@@H]5CC[C@]43C)[C@@H]2C1,-19.2% [100 µM] (active)
12,COc1cccc(NC(=O)c2cccc(-c3cc(=O)c4c(OC)c(OC)c(OC)cc4o3)c2)c1,68.7% (inactive)
13,O=C1C=CC2(NN=C(c3ccccc3)N2c2cccc(Cl)c2)c2cccc(O)c21 (stereo not given),21.8% (inactive)
14,C=C1C(=O)O[C@H]2[C@H]1CC/C(COC(=O)OC/C1=C/CC[C@@]3(C)O[C@H]3[C@H]3OC(=O)[C@@H](CN(C)C)[C@@H]3CC1)=C\CC[C@@]1(C)O[C@@H]21,-43% (active)
15,CCN(CC)CCC(CNc1ccnc2cc(Cl)ccc12)c1ccc(OC)cc1 (stereo not given),63.7% (inactive) and 61.7% (inactive)
16,ON=C1CCCCCCCC1,61.9% (inactive) and 105% (inactive)
17,Cc1cc(C(c2ccccc2)c2ccccc2)ccc1NS(=O)(=O)c1ccccc1,78.5% (inactive)
18,COc1cccc2cc(-c3nc(C4CCC(C(=O)O)CC4)n4ncnc(N)c34)[nH]c12 (stereo not given),33.3% (inactive)
19,CCOC(CN1CCN(CC(C)C(=O)c2ccccc2)CC1)c1ccccc1 (stereo not given),110% (inactive)
20,CN1CCN(CCC=C2c3ccccc3Sc3ccc(S(=O)(=O)N(C)C)cc32)CC1,91.3% (inactive) and 80.6% (inactive)

row,SMILES,growth
1,COC(=O)[C@]12CC[C@@H](C(/C=C/c3cccnc3)=N/O)[C@@H]1[C@H]1CC[C@@H]3[C@@]4(C)CC(=C/c5cccnc5)/C(=N/O)C(C)(C)[C@@H]4CC[C@@]3(C)[C@]1(C)CC2,2.86% (active)
2,Oc1ccc(N=Nc2ccc(Br)cc2)c(O)c1,-21.8% (active)
3,COc1ccc(-n2nc(C(=O)Nc3ccc(F)cc3)nc2-c2cc(OC)c(OC)c(OC)c2)cc1,91.5% (inactive)
4,COc1cc(C(=O)c2ccccc2C(=O)O)c(OC)c2c1CCCC2,36.8% (inactive) and 97.1% (inactive)
5,CC(=O)OC(OC(C)=O)C1CCCO1 (stereo not given),147% (inactive)
6,Br/C(=N\Nc1nn[nH]n1)c1ccccc1,103% (inactive)
7,COc1ccc2c(c1)CCCC21C(=O)Nc2ccccc21 (stereo not given),88% (inactive)
8,Cc1[nH]c(C(=O)Nc2ccccc2OCc2cccc(C(=O)NCCN)c2)c(Cl)c1Cl,45% (inactive)
9,CCOC(=O)N/N=C/c1ccc(OC)c(OC)c1,108% (inactive)
10,CCCCCN1C=C/C(=C\C(=O)N(C)c2ccc(Br)cc2)c2ccccc21,98.2% (inactive)
11,N#Cc1c(C(F)(F)F)cc(Nc2ccc3nc(NCCN4CCCC4)oc3c2)n2c1nc1ccccc12,86.6% (inactive)
12,CCCN(CCC)C(=O)c1ccc(C)cc1,100% (inactive)
13,O=C1OCC2=C1C(c1cccc(Cl)c1)c1cc3c(cc1N2CCO)OCCO3 (stereo not given),-20% (active)
14,O=[N+]([O-])c1ccc(S(=O)(=O)N2CCN(C3=NS(=O)(=O)c4ccccc4N3c3ccccc3)CC2)cc1,96.7% (inactive)
15,COC(=O)c1c2c(c(C)[n+]([O-])c1C)C(=O)C(NCc1ccc(O)cc1)=CC2=O,-8.85% (active)
16,O=c1ccn(-c2ncnc3nc[nH]c23)cc1,92.7% (inactive)
17,c1ncc2[nH]cnc2n1,54.2% (inactive)
18,COc1ccc(C(=S)c2cc(OC)c(OC)c(OC)c2)cc1OC(=O)CCl,-33% (active)
19,COc1ccc(-c2n[nH]nc2-c2cc(OC)c(OC)c(OC)c2)cc1,-8.64% (active)
20,COc1cc2cc(COc3nccc(-c4ccc(Cl)cc4)n3)c(=O)[nH]c2cc1OC,70.2% (inactive)
